Source: PubChem (Sanford-Burnham Center for Chemical Genomics)
An excerpt weighted towards active compounds, which were near 3.9% of everything screened.
Peg3 promoter – Peg3 promoter activity inhibition; HeLa PEG-Prom luciferase reporter, luminescence, overnight; inhibition, % at 20 µM; hit rate 1.7% among 360,000;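 active = inhibition of at least 50% at 20 µM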
TWEAK-Fn14 inh – TWEAK-Fn14 signaling inhibition | hit rate 2% among 360,000 | AID 1159606 | TWEAK-stimulated Fn14 reporter cells, luciferase luminescence, 8 h | inhibition, % at 10 µM; in the data active = inhibition above about 50%
KKLEB cytotox – CF airway cell cytotoxicity counter-screen; KKLEB CF airway cells viability, ATPlite luminescence, overnight; active compounds read low; cells stimulated with P. aeruginosa culture filtrate; activity change (cytotoxicity), % at 5 µM; hit rate 0.36% among 360,000; AID 602141;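 active = corrected activity change at or below -50% at 5 µM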
TROY signal inh – TROY signaling inhibition; Q293 LMP1-TROYcd NF-kB luciferase reporter, 4 h; hit rate 0.98% among 360,000; inhibition, % at 10 µM;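 active = compounds whose plate-normalised and pattern-corrected inhibition of the luciferase reporter signal at the single screening dose is 50% or more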
CF NFkB block – cystic fibrosis NF-kB activation inhibition. KKLEB NF-kB-GFP reporter, PAF-induced, GFP fluorescence overnight. inhibition, % at 5 µM. hit rate 0.86% among 360,000;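 active = at least 50% inhibition at 5 µM, scaled per plate between neutral and stimulator controls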;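 also: PAF is a Pseudomonas aeruginosa culture filtrate used as stimulus; plate controls were PAF-stimulated DMSO wells for no effect and unstimulated DMSO wells for full effect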
HIF-2a block – inhibitors of HIF-2a; 786-0 RCC cells HIF-2a reporter, luciferase luminescence, overnight; inhibition, % at 18.8 µM; hit rate 0.72% among 360,000;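 active = inhibition of the luminescence signal of 40% or more relative to plate controls, in a single-dose primary screen at 18.75 µM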
Active calls of the source: *; . = no result shown; ! = a repeat was not active.

SMILES | Peg3 promoter | TWEAK-Fn14 inh | KKLEB cytotox | TROY signal inh | CF NFkB block | HIF-2a block
CCOC(=O)c1c(C)[nH]c(C(=O)OCCOc2ccc(Cl)cc2)c1C | -157 | -12 | 8 | -3 | 7 | -145
COc1ccc(C[C@H]2CN3C(=NC[C@H]3Cc3ccccc3)N2CCNC(=O)c2ccc(C)c(Br)c2)cc1 | 95* | -34 | -9 | 6 | 33 | 5
FC(F)(F)c1nnc2c(Sc3ccccc3)nc3ccc(Cl)cc3n12 | 62* | 53* | -90* | -6 | 96* | 34
Cc1cc2ccccc2c(=O)n1CC(=O)NCc1ccco1 | 12 | -2 | 6 | -18 | 5 | 12
O=C1c2c(O)ccc(O)c2C(=O)c2c(NCCNCCO)ccc(NCCNCCO)c21 | 100* | 93*! | -21 | 78*! | 82*! | 63*
O=C(c1ccco1)N1CCN(c2ncnc3c(-c4ccc(Cl)cc4)nsc23)CC1 | -32 | 61* | -3 | 63* | -2 | -24
CC(C)C1=C2OC(N)=C(C#N)C(C#N)=C2C(C)CC1 (configuration not stated) | 13 | -3 | -9 | 1 | 9 | 10
Cn1c(=O)c2c(nc(N3CCc4ccccc4C3)n2Cc2ccccc2F)n(C)c1=O | 37 | 61* | -1 | 47 | 13 | 20
COc1ccc(OCc2cc(C(=O)N(C)C3CCOCC3)no2)c2ccccc12 | -255 | 79* | -20 | -34 | -35 | -177
COc1ccc(CNc2ccc3c(c2)nc(C)n3C)cc1 | -148 | 39 | -3 | 60* | -4 | -113
O=S1(=O)NC2CCCCCN2c2ccc(F)cc21 (configuration not stated) | 24 | -1 | 5 | -5 | -7 | 8
COc1ccccc1N1CCN(c2ccc(-c3ccccc3)nn2)CC1 | 9 | 71* | -48 | 66* | 14 | -58
COc1ccc(C#Cc2c(-c3ccsc3)oc3ccc(N4CCOCC4)cc23)cc1 | -75 | -37 | -7 | -56 | 20 | -150
O=C(Nc1ccccc1)C1=C[C@H](C2CCCCC2)C[C@H](OCCCCO)O1 | -157 | 57* | -11 | 67* | 11 | -174
NC(=S)c1cc2ccc(O)cc2oc1=O | 11 | -2 | -2 | 13 | -24 | 12
COc1cc(C(=O)N/N=C/c2sccc2C)cc(OC)c1OC | -8 | 17 | -10 | 13 | 52* | 20
NS(=O)(=O)c1ccc(CCN=Cc2ccccc2O)cc1 | -7 | 5 | 9 | 4 | 4 | 8
Cc1ccc(C(=O)O/N=C(\N)c2ccccn2)c(Cl)c1 | 103* | 105* | -72* | 86* | -13 | 73*
CCCC(C)NC(=O)CSCc1ccc(OC)cc1 (configuration not stated) | 18 | 3 | 0 | 15 | 11 | 17
CCOC(=O)Cc1csc(NC(=O)Cc2ccc([N+](=O)[O-])cc2)n1 | 20 | 5 | -1 | 11 | -17 | 11
CCOC(=O)c1cc([N+](=O)[O-])sc1NC(=O)CC | 5 | 99* | -21 | 2 | 14 | 4
COc1ccc(-c2cc(=O)c3c(OC)c(OC)c(OC)c(OC)c3o2)cc1OC | 34 | -2 | 26 | -5 | 16 | -3
CS(=O)(=O)c1ccc(C(=O)OCC(=O)NC(=O)C2CCCCC2)cc1[N+](=O)[O-] | 98* | 73* | -20 | 51* | 74* | 18
Cc1cc(C)c(C#N)c(OCC(=O)Nc2ccccc2)n1 | 5 | 11 | -3 | -2 | 8 | 13
Cc1[nH][nH]c(=O)c1C(c1c(C)[nH][nH]c1=O)c1cn(Cc2ccc(F)cc2)c2ccccc12 | 64* | 14 | -14 | 15 | 15 | 11
Cc1ccc2nc(CSc3nc(C)ccc3C#N)[nH]c2c1 | -183 | 69* | -10 | 45 | -21 | 8
O=C(c1ccco1)n1c(=S)nc2ccccn21 | -246 | -12 | 7 | -14 | -8 | -210
Cc1ccc(C(=O)NCCN2CCOCC2)c(Cl)c1 | -54 | 11 | 4 | -11 | 3 | -74
Cc1ccccc1Nc1nc(N)nc(CSc2nc3ccccc3c(=O)n2C)n1 | 29 | 66* | -12 | 44 | 9 | 20
O=C(C1CCC(CNS(=O)(=O)c2cccs2)CC1)N1CCN(c2ccc(Cl)cc2)CC1 (configuration not stated) | 8 | 50 | 0 | 48 | 1 | 21
